Screens: PubChem, Columbia University Molecular Screening Center
Many of the other results were omitted from the sample, so hits are more common in it than they were.
VCAM1 TNFa pot: TNF alpha stimulated VCAM1 expression potentiation. activation, % at 2 µM. 93,000 compounds, 0.19% hits. AID 808. HUVEC TNFa-stimulated VCAM-1 immunofluorescence, high-content imaging; scaled per plate to unstimulated/TNFa-only wells;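 active = activation above the screen mean plus 3 SD, with well images confirming the hit on visual review, cut at about 28% in these data, passing the limit was not always enough; inconclusive = activation above that limit but images do not confirm it; inactive = activation not above that limit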;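 note: signal is the number of cytoplasmic VCAM-1 stained grains per positive cell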
VCAM1 pot conf: enhancers of VCAM1 induction in HUVEC – imaging, triplicate retest, confirmation | 230 tested, under 10 active | HUVEC TNFa-stimulated VCAM-1 immunofluorescence imaging | activation, % at 2 µM | AID 1034 | shares compounds with VCAM1 TNFa pot;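 active = activation above 30% in triplicate retests at 2 µM, then confirmed by visual review of the well images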;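 note: scaled per plate between unstimulated and TNFa-stimulated DMSO control wells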
An asterisk follows results filed as active; ? = inconclusive.

SMILES | VCAM1 TNFa pot | others
O=C(N/N=C/C(Br)=C/c1ccccc1)c1n[nH]c2c1CCC2 | -91
CNc1nc(NC)nc(-n2c(C(F)(F)F)nc3ccccc32)n1 | 2
COc1ccc(-c2nc(-c3cccc(C)c3)no2)cc1OC | 54* | VCAM1 pot conf=-17
O=C1C/C(=C/NCc2ccccc2)C(=O)N1 | 26
CCOc1ccccc1CNS(=O)(=O)c1ccc2c(c1)oc(=O)n2C | -8
CN(c1cccc(NC(=O)CN(c2ccc(C34CC5CC(CC(C5)C3)C4)cc2)S(C)(=O)=O)c1)S(C)(=O)=O | 1
CCOC(=O)c1ccc(-n2nc(C(F)(F)F)c3c(C)cc(=O)oc32)cc1 | 57*
S=C(NN=C1CCCCCC1)Nc1ccc(Cl)cc1 | 35* | VCAM1 pot conf=-25
CC1CN(C(NC(=O)C(C)(C)C)C(Cl)(Cl)Cl)CC(C)O1 (stereo not drawn) | 2
O=C(NC1CCSC1=O)c1cccc(C(=O)NC2CCSC2=O)c1 (stereo not drawn) | -1
Cc1nc(Nc2ccccc2)[nH]c(=O)c1CCC(C)C | ? | VCAM1 pot conf=3
CCSc1nc2ccccc2n1C(=O)/C=C\c1ccc(OC)c(OC)c1 | -94
CCOC(=O)COc1ccc2c(c1)C(=O)CC1(CCCCC1)O2 | 3
CCOC(=O)C(NC(=O)c1ccccc1)(Nc1nnc(C)s1)C(F)(F)F (stereo not drawn) | 17
Cn1ccnc1C(=O)c1cc(=O)c2ccccc2o1 | 8
Cc1ccc(N2CN=c3s/c(=C\c4cccnc4)c(=O)n3C2)cc1 | 98* | VCAM1 pot conf=1
CCOc1ccc(-c2nnc3sc(COc4ccc(C)cc4)nn23)cc1 | 40* | VCAM1 pot conf=-17
CCc1nc(C)cn1S(=O)(=O)c1cc(C)c(OC)c(C)c1C | -8
O=c1oc(-c2cccs2)nc2sc3c(c12)CCCCC3 | 37*
O=C(COC(=O)C1CC(=O)N(c2nc(-c3ccccc3)cs2)C1)c1ccccc1 (stereo not drawn) | 55* | VCAM1 pot conf=-12
NC(=O)C1(N2CCCCC2)CCN(S(=O)(=O)c2cc(Cl)ccc2Cl)CC1 | 6
Cc1ccc2c(c1)-c1ccccc1S(=O)(=O)N2 | 32* | VCAM1 pot conf=-4
COc1ccc(C(=O)Nn2c(C)nnc2-n2nc(C)cc2C)cc1OC | 43* | VCAM1 pot conf=-13
Cc1ccccc1NS(=O)(=O)c1cc(C(=O)NCCSC2CCCCC2)ccc1C | 3
CCOc1ccc(Br)cc1S(=O)(=O)Nc1ccccc1N1CCOCC1 | 92* | VCAM1 pot conf=-16
SMILES | VCAM1 TNFa pot | others
CSc1n[nH]c(NCc2cccs2)n1 | 35
CCC(=O)NC(=S)Nc1ccc(-c2nc3ccccc3s2)cc1 | 1
O=C(COc1ccc2ccccc2c1Br)Nn1cnnc1 | -22
CC(C)(C)N1CC2(c3ccccc3)CN(C(C)(C)C)CC(c3ccccc3)(C1)C2=O | -2
CCOc1ccc(C(=O)C2CCN(CC(=O)Nc3ccccc3N3CCOCC3)CC2)cc1 | -31
CCCOc1ccc(C(=O)C(CN2CCOCC2)c2ccccc2)cc1 (stereo not drawn) | -50
N#Cc1ccccc1Sc1ccccc1C(=O)Nc1ccccc1 | 1
O=C(NCc1ccco1)c1ccc(S(=O)(=O)c2cccc(S(=O)(=O)N3CCOCC3)c2)cc1 | ? | VCAM1 pot conf=-21
COc1cc(NC(=O)NCCN2CCN(c3ccc(Cl)cc3)CC2)ccc1C | -1
CCOC(=O)N1CCN(CC(=O)Nc2ccc(C)c(Br)c2)CC1 | -17
CC(C)=C1C2CCC1C1C(=O)N(NC(=O)COc3ccc(Cl)c(C)c3)C(=O)C21 (stereo not drawn) | 0
CCOC(=O)C1=C(C)NC(C)=C(C(=O)OCC)C1C(=O)OC1CCOC1=O (stereo not drawn) | -7
COc1ccc(OC)c2c(C)cc(N3CCN(C(=O)c4ccc(F)cc4)CC3)nc12 | 18
O=C(NCc1ccco1)c1sc2cc(F)ccc2c1Cl | 44* | VCAM1 pot conf=-10
CCCC(C)C(=O)Nc1ccncc1 (stereo not drawn) | 32
CN(CC(=O)NCc1ccncc1)S(=O)(=O)c1ccc(F)cc1 | -100
CN(C)c1oc(-c2cccs2)nc1C#N | 0
CC1=CC(C)(C)N(C(=O)C(C)N2C(=O)c3ccccc3C2=O)c2ccc(C)cc21 (stereo not drawn) | -7
COc1cccc(-c2ccc(-c3noc(-c4cccs4)n3)c(OC)n2)c1 | 1
CC1(C)C(c2cccs2)=[N+]([O-])C2(CCCCC/C2=N\NC(N)=O)N1O (stereo not drawn) | 15
CCCN1CCN(S(=O)(=O)c2ccc(OC)c(Br)c2)CC1 | 0
CCCOC(=O)C1C2C=C[C@]3(CN(CCc4ccccc4)C(=O)[C@H]13)O2 (stereo partly drawn) | -93
N=c1nc(SCCC(=O)O)ss1 | -4
Nc1nnc(SCCOc2ccc(Br)cc2)s1 | 2
CC(=O)c1cccc(NC(=O)c2ccc(S(=O)(=O)N3CCCCC3)cc2)c1 | 3
SMILES | VCAM1 TNFa pot | others
O=C(O)c1cc2ccc3ccccc3c2oc1=O | -26
COC(=O)c1ccccc1NC(=O)c1cc(-c2ccc(OC)c(OC)c2)on1 | 1
CC1(C)Cc2c(sc(NC(=O)c3ccc(Br)o3)c2C#N)CO1 | -2
O=C(CSc1nnc(Cc2ccccc2)n1-c1cccc(Cl)c1)N1CCOCC1 | -2
O=C(c1cnn2c1NC(c1ccco1)CC2C(F)(F)F)N1CCN(c2cccc(Cl)c2)CC1 (stereo not drawn) | -5
CCCC1(C(=O)OCC)NC(c2ccc(OC)cc2OC)C2C(=O)N(c3ccc4c(c3)OCCO4)C(=O)C21 (stereo not drawn) | -7
O=C(Nc1ccc2nsnc2c1)NC1CCCCC1 | 57* | VCAM1 pot conf=-6
COc1ccc(CCC(=O)NCCc2cn3c(C)csc3n2)cc1 | 1
CC(=O)c1cccc(NC(=O)CN(C2CCCCC2)S(C)(=O)=O)c1 | -20
Cc1ccccc1OCCNc1ccc(C(F)(F)F)cc1[N+](=O)[O-] | -4
